Test results as given in PubChem BioAssay (NCI).
The panel holds about 83,000 compounds, 20% with a hit somewhere; the sample as a whole holds those more often.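 Compound tested at a single concentration for 48 hours in 96-well plates; a percent growth value below 10 was scored as active.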 Calls of active or inactive are those of the source.

Tested on: EKVX NSCLC
Test: NCI-60 one-dose screen, 48 h (100 = growth as untreated, 0 = no growth, -100 = all killed)
Conditions: 10 µM unless noted
Experimental: Growth inhibition of the EKVX human Non-Small Cell Lung tumor cell line is measured as a screen for anti-cancer activity. Cells are grown in 96 well plates and exposed to the test compound for 48 hours. Compounds are tested at a single concentration, which is 10^-5 M for most compounds. The reported endpoint is percent growth (GI% or GIPRCNT), where numbers from 0 - 100% represent growth inhibition, and numbers from -100% - 0 represent cell death. For example, a value of 40 represents 60% growth inhibition. A value of 0 means no net growth occurred over the course of the experiment. A value of -40 indicates 40% of cells at the beginning of the experiment died by the end of the experiment. A value of -100 means all cells are dead at the end of the experiment.
NCI-60 Human Tumor Cell Lines Screen was performed using the standard one-dose NCI protocol, which is described in more detail at https://dtp.cancer.gov/discovery_development/nci-60/default.htm.
Compounds with GIPRCNT values below 10 were considered active. Activity score was based on GIPRCNT using the following formula: […]
Score is 0 for GIPRCNT values of 100 or above, 50 for GIPRCNT values of 0, and 100 for GIPRCNT values of -100.

Structure (SMILES) | growth
COc1cc(-c2nc(C(=O)Nc3ccc(C)cc3)nn2-c2ccc(F)c(F)c2)cc(OC)c1OC | 99.9% (inactive)
CCCCCCCCCCCC[n+]1ccccc1 | 5.6% (active)
C=CC(=O)N1CCC[C@@H](n2nc(-c3ccc(Oc4ccccc4)cc3)c3c(N)ncnc32)C1 | 52.8% (inactive)
Nc1ncnc2c1ccn2-c1cccc(NC(=O)c2ccc(N3CCOCC3)c(C(F)(F)F)c2)c1 | 56% (inactive)
CCCc1cc2cc(-n3nc(C)c4c3CC(C)(C)CC4=O)cc(NC3CCC(O)CC3)c2c(=O)[nH]1 (stereo not given) | 47.7% (inactive)
NC(=O)c1c(OCc2c(F)cc(Br)cc2F)nsc1NC(=O)NCCCCN1CCCC1 | 4.31% (active)
Cc1cc(C(=O)NOCCO)c(Nc2ccc(I)cc2F)n(C)c1=O | 56.7% (inactive)
CS(=O)(=O)N1CCN(Cc2cc3nc(-c4cccc5[nH]ncc45)nc(N4CCOCC4)c3s2)CC1 | 19.9% (inactive)
CCOC(=O)Sc1ncnc2nc[nH]c12 | 97.9% (inactive)
O=[N+]([O-])c1cc(Br)cc2c1[nH]c1ccc(Br)cc12 | 60.2% (inactive)
COc1cc(Nc2c(C#N)cnc3cc(OCCCN4CCN(C)CC4)c(OC)cc23)c(Cl)cc1Cl | 54.9% (inactive)
Cc1nc2cc(-c3nn(C(C)C)c4ncnc(N)c34)ccc2o1 | -10.3% (active)
COc1ccc(F)c(F)c1C(=O)c1cnc(NC2CCN(S(C)(=O)=O)CC2)nc1N | 2.22% (active)
CO[C@H]1C[C@@H]2CC[C@@H](C)[C@@](O)(O2)C(=O)C(=O)N2CCCC[C@H]2C(=O)O[C@H]([C@H](C)C[C@@H]2CC[C@@H](OCCO)[C@H](OC)C2)CC(=O)[C@H](C)/C=C(\C)[C@@H](O)[C@H](OC)C(=O)[C@H](C)C[C@H](C)\C=C/C=C/C=C/1C | 54.9% (inactive)
Cc1cc(Nc2ncc(Cl)c(Nc3ccccc3S(=O)(=O)C(C)C)n2)c(OC(C)C)cc1C1CCNCC1 | -87.6% (active)
CC(C)(C)CC(C)(C)Nc1c(-c2c(O)c3ccccc3oc2=O)nc2c(Cl)cc(C(F)(F)F)cn12 | 97.3% (inactive)
CCc1nc(C(N)=O)c(Nc2ccc(N3CCC(N4CCN(C)CC4)CC3)c(OC)c2)nc1NC1CCOCC1 | 46.6% (inactive)
COc1cc2c(cc1OCCCCN1CCN(CC(=O)Nc3ccc(Cl)cc3C(=O)c3ccccc3Cl)CC1)N=CC1CCCN1C2=O (stereo not given) | -79% (active)
COc1ccc2c(c1)cn1c3ccc(O)cc3nc(N)c21 | 41% (inactive)
COC(=O)[C@]12CC[C@@H](C)[C@H](C)[C@@H]1C1=CC[C@@H]3[C@@]4(C)C(C=O)=C[C@@](C)(COS(C)(=O)=O)C4=CC[C@@]3(C)[C@]1(C)CC2 | -39.2% (active)

Structure (SMILES) | growth
CSC1=C(N)C(=O)c2[nH]cc(CO)c2C1=N | -56.6% (active)
COC(=O)[C@@H](OC)[C@@H]1Cc2cc3cc(OC4CC(OC5CC(O)C(O)C(C)O5)C(O)C(C)O4)c(C)c(O)c3c(O)c2C(=O)[C@H]1OC1CC(OC2CC(OC3CC(C)(O)C(O)C(C)O3)C(O)C(C)O2)C(O)C(C)O1 (stereo not given in full) | 9.91% (active)
NC1=Nc2ccccc2N(O)N1 | 95.4% (inactive)
O=C1CC(c2ccc(Cl)cc2)c2ncn(-c3cccc(Cl)c3)c2N1 (stereo not given) | 73.5% (inactive)
COc1cc2cc(NCc3ccc(Cl)cc3)nc(C)c2cc1OC | 64.9% (inactive)
N#CC1(C#N)C(c2cccs2)NC(c2cccs2)C1(C#N)C#N (stereo not given) | 94% (inactive)
CN(C)C/C=C/C(=O)Nc1cc2c(Nc3ccc(F)c(Cl)c3)ncnc2cc1O[C@H]1CCOC1 | 4.87% (active)
CC1(C)NC(=O)c2[nH]c3c(Cl)c(Cl)ccc3c2C1C#N (stereo not given) | 67.2% (inactive)
CC(C)n1c(NCCc2ccc(O)c(O)c2)nc2c1c(=O)n(C)c(=O)n2C | 101% (inactive)
CC[n+]1c(/C=C/C=C2\N(C)c3ccccc3C2(C)C)sc2ccccc21 | 10.9% (inactive)
Cc1cc(N2CCOCC2)nc(N(CCNc2ccnc3cc(Cl)ccc23)Cc2cccs2)n1 | 51.5% (inactive)
ClCc1ccc(-c2ccc(Cn3cnc4nc(Cl)nc(Cl)c43)cc2)cc1 | 82.7% (inactive)
COc1cc2cc(NCc3ccc(F)cc3)nc(C)c2cc1OC | 78.7% (inactive)
O=C(Nc1ccc(C(=O)Nc2ccc(C3=NCCCN3)cc2)cc1)Nc1ccc(C2=NCCCN2)cc1 | 61.4% (inactive)
COc1cc2c(cc1OCCCCCN1CCN(c3ncnc4ccccc34)CC1)N=CC1CCCN1C2=O (stereo not given) | -41.5% (active)
O=C1CCC(=O)CC1 | 98.8% (inactive)
CC(=O)Oc1ccccc1C(=O)N=C1[Se]CCN1C(=O)c1ccccc1OC(C)=O | -39% (active)
N#Cc1c(-c2ccc(C(F)(F)F)cc2)cc(NCC2CCS(=O)(=O)CC2)n2c1nc1ccccc12 | 77.5% (inactive)
CCc1cc2c(c3ccc(C(=O)CBr)cc13)CCCC2 | 74.3% (inactive)
Cc1c(N)ccc(-c2ccc(N)c(C)c2S(=O)(=O)O)c1S(=O)(=O)O | 111% (inactive)
